Results from the supplement of paper PMC12636033.
± gives the standard deviation of the averaged measurements. In all, about 33,000 sequences were measured (“E-score (rank enrichment, -0.5 to 0.5)”: median about -0.0043, highest 2% from about 0.24 on). The sample holds the highest values, similar sequences and a random draw of the others, so the mix is not that of the screen.

System: 2Sp-muMax20 (muMax20 with two 2,6-bis(methyl)pyridine Cys staples)
Assay: PBM 8-mer E-score (E-score (rank enrichment, -0.5 to 0.5)); higher = stronger preferential binding
Protocol: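 Protein binding microarray (universal PBM chip covering all 10-mers in fixed probe flanks) with chemically synthesized human Max(13-93) bHLH-LZ analogs (not full-length Max) bearing noncanonical residues (hArg, Tha, Aib, Nle at 65) and aromatic Cys staples. Read-out per 8-mer (and its reverse complement): E-score (rank-based enrichment, -0.5 to 0.5) and Z-score of median probe intensity.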

Sequence	PBM 8-mer E-score
ATCCTCTA	-0.0199 ± 0.026
GCCAGAAA	0.0632 ± 0.035
ACGTGGCA	0.217 ± 0.094
CAATTATA	0.176 ± 0.028
ATTAGAAA	-0.0714 ± 0.083
AATATTGG	0.0895 ± 0.038
ACACAAAG	0.206 ± 0.045
CCACACTC	0.00608 ± 0.081
ACCGAGCT	-0.158 ± 0.00061
CTATTCAA	0.266 ± 0.08
AGTATACT	0.287 ± 0.014
AATTAATC	0.207 ± 0.009
AGACACAC	0.158 ± 0.0089
ATACTAAA	0.145 ± 0.13
ATATTGTC	0.121 ± 0.03
AGACATAC	-0.0281 ± 0.088
AATAGTAA	0.238 ± 0.06
CCTTATTA	0.28 ± 0.003
TAAATAGA	0.000425 ± 0.01
CGGAGTTA	-0.187 ± 0.057
TATCAACA	0.139 ± 0.05
CAGCGATC	-0.158 ± 0.022
ATCTCACA	0.141 ± 0.066

Sequence	PBM 8-mer E-score
AATGTACA	0.0795 ± 0.02
AATTATCT	0.235 ± 0.023
CAATAACG	0.0434 ± 0.0082
AACGTCCA	-0.012 ± 0.044
ATGTAATG	0.134 ± 0.074
ATACAGTC	0.0481 ± 0.076
CAAGGACC	-0.223 ± 0.048
CCATGTGA	0.268 ± 0.087
AAATAGCC	0.155 ± 0.026
AATTCCCA	0.23782 ± 0.00023
ACCGCGTC	-0.0765 ± 0.041
ACTCTAGC	-0.0888 ± 0.0064
GACTATGC	0.0616 ± 0.023
AATTCTTC	0.0644 ± 0.062
AATATTAA	0.33 ± 0.029
AAAGCTGA	0.285 ± 0.0073
AGTCATAA	0.037 ± 0.035
CCACGTGG	0.455 ± 0.021
CGTGTGTA	0.239 ± 0.011
AGAGGGCT	-0.00447 ± 0.07
TCGGAGAA	-0.136 ± 0.017
CCCCTCCG	-0.0068 ± 0.12
CTATTAAA	0.141 ± 0.053

Sequence	PBM 8-mer E-score
CAACTTGC	-0.157 ± 0.011
ACGCACAA	0.0234 ± 0.071
CGGAAGAC	-0.286 ± 0.011
CGGCCTTC	-0.124 ± 0.097
AGCCTTTG	-0.0519 ± 0.04
GGTGGGTA	0.249 ± 0.035
GTATATGA	0.0252 ± 0.077
GTATGATA	0.342 ± 0.008
AGACGTGC	-0.145 ± 0.021
ATGCATCG	0.0497 ± 0.074
CATACAAA	0.0246 ± 0.065
CTTAAGTC	-0.0675 ± 0.033
ACGGGATA	0.146 ± 0.0045
TCGGAAGA	-0.155 ± 0.038
CGAATGCA	0.32 ± 0.04
CGCTCCCC	-0.1001 ± 0.00055
GATGCGCC	-0.0256 ± 0.014
GTAAAACA	0.174 ± 0.056
AACGAGCC	-0.0314 ± 0.029
AAGGTGAT	0.157 ± 0.033
AACGCGAG	0.0185 ± 0.046
AAGCGTGG	0.0965 ± 0.049
AATGTAAA	0.311 ± 0.014

Sequence	PBM 8-mer E-score
AAACAGAA	0.168 ± 0.015
CTAGGGGC	0.0163 ± 0.073
TAACATTA	0.114 ± 0.082
ATATTAGA	0.235 ± 0.012
AGTACACA	0.196 ± 0.098
GCTATGCC	-0.00318 ± 0.017
CAATATAA	0.152 ± 0.1
ATCACGGA	-0.0223 ± 0.047
CGACATGC	0.0468 ± 0.0062
ACACGTAT	0.178 ± 0.052
CGGGACGA	-0.1379 ± 0.00041
AATGAATA	0.259 ± 0.064
AGCGCAAT	-0.0106 ± 0.054
CTAAGGTC	-0.029 ± 0.12
GACATGTA	0.217 ± 0.066
AAATCCCG	0.1036 ± 0.0009
TACCTCGA	-0.079 ± 0.12
AATATATC	0.239 ± 0.051
GATTAACA	0.174 ± 0.046
CATTAAGA	0.237 ± 0.056
AAATGATT	-0.0058 ± 0.064
ACCCCACA	0.239 ± 0.02
ATAATGTA	0.261 ± 0.054

Sequence	PBM 8-mer E-score
GAACGGTA	-0.0592 ± 0.0044
GACTAGCC	-0.0736 ± 0.047
ACCTCTGC	-0.0962 ± 0.11
CCCCACCC	0.23 ± 0.1
GTATGTAA	0.236 ± 0.055
ATCACGCC	0.192 ± 0.043
ACCTCGGA	-0.233 ± 0.0065
AGGAGGGC	-0.104 ± 0.14
CACATGCG	0.166 ± 0.097
AGGTATCA	0.238 ± 0.043
CCATATGC	0.134 ± 0.054
AAACTTGA	0.17 ± 0.089
ACCTAAGT	-0.0381 ± 0.043
AAACCCCA	0.293 ± 0.022
GTTTAGGA	-0.13 ± 0.036
GATGACGA	0.165 ± 0.017
CGACGTGA	0.063 ± 0.051
AAATGTTA	0.156 ± 0.028
AATATGGT	0.0878 ± 0.052
